Screening data as filed in PubChem BioAssay.
Most compounds without a hit are left out; they make up all but 12% or so of the library.
G9a block: qHTS Assay for Inhibitors of Histone Lysine Methyltransferase G9a. Histone-lysine N-methyltransferase EHMT2 (Homo sapiens), Q96KQ7. G9a H3K9 monomethylation, AlphaScreen, 2 h. Potency, µM (doses to about 102 µM), for the others: at the highest dose activity, negative = inhibition, actives largely listed as inhibitors. hit rate 8.8% among 350,000; note: potency is the fitted concentration of half-maximal effect; % is set by controls: 0 for no effect and ±100 for the full control effect; nearly all actives have a fitted effect of over 75% in size
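Readings reflect AlphaScreen signal from monomethyl-H3K9 antibody detection. HMT at 20 nM; substrate b-H3K9 500 nM; cofactor SAM 20 uM; 2 h RT reaction; compounds tested as titrations in qHTS with 15 min preincubation.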
BAZ2B inh: qHTS Assay for Inhibitors of BAZ2B; AlphaScreen BAZ2B-H3K14Ac peptide displacement; AID 504333, 2011; Potency, µM (highest dose often 114 µM), for the others: at the highest dose activity change, negative = inhibition, most hits filed as inhibitors; Bromodomain adjacent to zinc finger domain protein 2B (Homo sapiens), Q9UIF8; hit rate 4.4% among 360,000; note: potency is the fitted concentration of half-maximal effect; % is set by controls: 0 for no effect and ±100 for the full control effect; nearly all actives have a fitted effect of over 60% in size
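Protein-peptide AlphaScreen: BAZ2B 50 nM, b-H3K14Ac 50 nM, 1x PBS pH 7.4 + 0.01% Tween-20. Preincubation 30 min RT; cpd 30 min RT (top 110 uM); beads 20 min RT, light-protected.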
PI5P4K alpha inh: qHTS for Inhibitors of phosphatidylinositol 5-phosphate 4-kinase (PI5P4K); Phosphatidylinositol 5-phosphate 4-kinase type-2 alpha (Homo sapiens), P48426; PI5P4Kalpha enzyme, ADP-Glo luminescence, 60 min; active compounds read low; max response, %; hit rate 1.2% among 330,000; AID 652105, 2013; active = max response of -50% or lower; inconclusive = between -30% and -50%; inactive = -30% or higher; note: value at the top dose of about 77 µM; % is set by controls: 0 for no effect and ±100 for the full control effect
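Compounds were pin-transferred onto PI5P4Kalpha and substrate in HEPES pH 7.4 buffer with EGTA, CHAPS and 5% DMSO. ATP (5 microM final) started the reaction, which ran 60 minutes at room temperature before ADP-Glo detection.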
JMJD2A Tudor inh: qHTS Assay for Inhibitors of JMJD2A-Tudor Domain | Lysine-specific demethylase 4A (Homo sapiens), O75164 | AlphaScreen JMJD2A-Tudor / H3K4me3 peptide binding | Potency, µM (series often up to 114 µM), for the others: top-dose activity change, negative = inhibition, usual class: inhibitors | hit rate 4.4% among 390,000 | AID 504339, 2011; note: potency is the fitted concentration of half-maximal effect; % is set by controls: 0 for no effect and ±100 for the full control effect; nearly all actives have a fitted effect of over 50% in size
HP1b binding inh: HTS for Inhibitors of HP1-beta Chromodomain Interactions with Methylated Histone Tails; Potency, µM (series often up to 114 µM), for inactives: top-dose activity change, negative = inhibition, hits mostly inhibitors; Chromobox protein homolog 1 (Homo sapiens), P83916; hit rate 0.56% among 390,000; AlphaScreen HP1-beta / biotin-H3K9me3 peptide binding; AID 540317, 2011; note: potency is the fitted concentration of half-maximal effect; nearly all actives have a fitted effect of over 70% in size
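AlphaScreen: HP1-beta (50 nM) preformed 30 min with biotin-H3(1-18)K9me3 peptide (50 nM) in PBS pH 7.4, 0.01% Tween-20. Compound added for 30 min at RT, then streptavidin donor/nickel chelate acceptor beads (10 ug/mL) for 30 min.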
PLK1 PBD block: qHTS for Inhibitors of PLK1-PDB (polo-like kinase 1 - polo-box domain): Primary Screen; Plk1 PBD binding of FITC phosphopeptide, fluorescence polarization; Potency, µM, without a hit: max response, negative = inhibition, actives largely listed as inhibitors; hit rate 2.8% among 360,000; AID 720504, 2013; note: potency is the fitted concentration of half-maximal effect; series mostly up to about 57 µM; % is set by controls: 0 for no effect and ±100 for the full control effect; nearly all actives have a fitted effect of over 65% in size
An asterisk follows results filed as active; ? = inconclusive; . = no result given; ! = a repeat was not active; [ ] = dose if it differs, or a comment. Unless noted, calls come from the whole dose curve; as a rule, active = well fitted curve in the direction sought with a large enough effect; inconclusive = small, poorly fitted or top-dose-only effect, or another doubt; inactive = no such curve, though single readings can be large; an effect the other way counts as inactive or inconclusive.

SMILES	G9a block	BAZ2B inh	PI5P4K alpha inh	JMJD2A Tudor inh	HP1b binding inh	PLK1 PBD block
Cc1cc(C(=O)OCC(=O)Nc2ccccc2F)c(C)n1C1CC1	50µM*	-39%	4	-24%	1%	-3%
CCCCCCCCCCCCCC(=O)O[C@@H]1[C@@H](C)[C@@]2(O)[C@@H](C=C(CO)C[C@@]3(O)C(=O)C(C)=C[C@@H]23)C2C(C)(C)[C@@]21OC(C)=O (stereo partly specified)	7.9µM*!	.	.	.	.	.
CCC(C)n1c(O)c(/C=N/NC(=O)c2ccncc2)c(=O)[nH]c1=S (stereo unspecified)	22%[59 µM]	56µM*	?	?	48%	-9%
NP(=O)(Nc1ccccc1)Nc1ccccc1	.	.	0	-17%	6%[57 µM]	-2%
O=C(C1CC(c2ccccc2O)=NO1)N1CCC2(CC1)OCCO2 (stereo unspecified)	50µM*	-8%	.	14µM*	12%	0%
CCOP(=O)(Nc1ccc2c(c1)C(=NNC(N)=S)c1ccccc1-2)OCC	.	.	-14	?	?	27µM*
CCc1nn2c(=O)c(F)c(N3CCNCC3)nc2s1	.	.	.	-5%	.	.
O=C(Nc1ccccc1)N(Cc1ccc2c(c1)OCO2)C1CCN(Cc2ccccc2)CC1	-35%[59 µM]	?	.	-30%	27%	.
CCOc1cc(C=C2C(=O)NC(=O)NC2=O)cc([N+](=O)[O-])c1O	.	56µM*	.	.	.	.
Cc1ccccc1N1C(=O)/C(=C/c2ccco2)C(=O)NC1=S	1.8µM*	1.1µM*	.	.	.	.
CNC(C)[C@H](O)c1ccccc1 (stereo partly specified)	-44%[2.33 µM]	.	.	.	.	.
CC1CN(c2ccccc2)NC1=O (stereo unspecified)	35µM*	-22%	0	13%	40%	-7%
S=c1[nH]nc(C2CC2)n1Cc1ccccc1	6.3µM*	.	7	16µM*	-16%	?
CCOC(=O)c1c(-n2c(C)cc(C=C3C(=O)NC(=O)NC3=O)c2C)sc2c1CCCC2	?	5%	-16	1%	36%	?
COc1ccc(CN2C(=O)NC(=O)/C(=C/c3ccoc3)C2=O)cc1	18µM*	50µM*	-71*	56µM*	22µM*	2.4µM*
N[C@H]1C[C@H]1c1ccccc1	-43%[12.7 µM]	.	.	.	.	.
CCOP1(=S)Oc2cc3c(cc2C(C(=O)OC)(C(F)(F)F)O1)OCO3 (stereo unspecified)	?	-33%	.	?	?	24µM*
C=CCN1CC[C@]23c4c5ccc(O)c4OC2C(=O)CC[C@]3(O)C1C5 (stereo partly specified)	-36%[2.33 µM]	.	.	.	.	.
CCOC(=O)[C@]12Cc3ccc4ccccc4c3[C@H]1N(Cc1ccccc1)C(=O)c1ccccc12	.	.	2	.	.	?
CC(C)OP(=O)(OC(C)C)C(Nc1ccc([N+](=O)[O-])cc1)c1cccc([N+](=O)[O-])c1 (stereo unspecified)	-49%	-28%	-6	?	9%	-1%
COc1ccc(Cl)cc1NC(=O)C1CCN(c2nnc(C)c3c(C)n(-c4ccccc4)nc23)CC1	-27%[59 µM]	-11%	.	-8%	43%	.
O=C1NC(=O)C(CCc2ccncc2)(CCc2ccccn2)C(=O)N1c1ccc(Br)cc1 (stereo unspecified)	2%[12.7 µM]	89µM*	2	-10%	37%	-13%
Clc1ccccc1N1CCN(Cc2ccc3c(c2)OCO3)CC1	-31%[12.7 µM]	79µM*	1	28µM*	?	1%
COC(=O)c1ccc(NC(=O)c2cccn(Cc3ccccc3C)c2=O)cc1	7%[59 µM]	4%	.	-14%	20%[57 µM]	.
N[C@@H](Cn1ccc(=O)[nH]c1=O)C(=O)O	1.5µM*	.	.	.	.	.
SMILES	G9a block	BAZ2B inh	PI5P4K alpha inh	JMJD2A Tudor inh	HP1b binding inh	PLK1 PBD block
C=CCN1C(=O)/C(=C/c2cc(C)n(-c3ccccn3)c2C)C(=O)NC1=S	?	-5%	?	-19%	26%	2.4µM*
C=CCn1c(O)c(C(C)=Nc2ccc(C(=O)OCC)cc2)c(=O)[nH]c1=O	?	79µM*	-17	5%	30%	-4%
CC(O)C(C)OC(=O)[C@@H]1C[C@@H]2c3cccc4c3c(cn4C(C)C)C[C@H]2N(C)C1 (stereo partly specified)	45µM*!	.	.	.	.	.
CCOc1ccc(CN(CCc2ccc3c(c2)OCO3)Cc2ccc(OC)c(Br)c2)cc1	?	?	.	7.1µM*	?	.
COc1ccccc1NC(=O)N(Cc1ccc2c(c1)OCO2)C1CCN(Cc2ccccc2)CC1	?	?	.	?	-4%	.
Cn1cc(C=C2C(=O)NC(=O)NC2=O)c2ccccc21	-24%	-8%	-24	?	28%	24µM*
O=C1c2cccc(N3CCNCC3)c2C2CCCCN12 (stereo unspecified)	.	.	-16	.	.	-15%
CC1=NN(c2ccccc2)C(=O)/C1=C/c1c(O)[nH]c(=S)[nH]c1=O	?	?	?	79µM*	-2%	-9%
c1ccc2c(c1)CN(Cc1ccc3c(c1)OCO3)Cc1cnnn1-2	.	.	8	.	.	-20%
CC1(C)C(C(=O)NCc2ccco2)C1(C)C	-10%[59 µM]	0%	4	-14%	18%	-6%
N#Cc1cc2c(nc1SCC(=O)Nc1ccc(OC(F)(F)F)cc1)C1CCN2CC1	-4%[59 µM]	-4%	.	0%	29%	.
COc1ccc(CNCCc2c(C)[nH]c3ccc(OC(F)(F)F)cc23)c(OC)c1	45µM*	56µM*	3	18µM*	?	-12%
COc1cc2c(c(OC)c1OC)-c1ccc(O)c(=O)cc1[C@@H](NC(C)=O)CC2	.	.	3	56µM*	51%	1%
Nc1ccccc1C(=O)OCC(=O)N1CCc2ccccc21	11%[59 µM]	3%	-3	-11%	38%	3%
COc1ccc(OC(=O)N(C)C[C@@H]2OCc3ccccc3-c3c(n(C)c4ccccc34)C(=O)N([C@H](C)CO)C[C@@H]2C)cc1	.	.	8	.	.	-13%
COC(=O)C(O)C(O)(CCC(C)C)C(=O)OC1C(OC)=CC23CCCN2CCc2cc4c(cc2C13)OCO4 (stereo unspecified)	31%[59 µM]	.	.	.	.	.
CN(C)[C@@H]1C(=O)C(C(N)=O)=C(O)[C@@]2(O)C(=O)C3=C(O)c4c(O)cccc4[C@@](C)(O)C3[C@H](O)C12 (stereo partly specified)	4.5µM*	6.3µM*	-88*!	3.2µM*	14µM*!	13µM*!
CC1CN1P(=O)(Oc1ccc2ccccc2c1)N1CC1C (stereo unspecified)	.	.	9	-15%	24%	3%
CCN(CC)C(=O)c1ccc(NC(=O)c2cccc(S(=O)(=O)N3CCN(Cc4ccccc4)CC3)c2)cc1	10%[12.7 µM]	-10%	-1	-34%	-11%	-4%
O=C1CC2OCC=C3CN4CC[C@]56c7ccccc7N1C5C2[C@H]3C[C@H]46 (stereo partly specified)	17%[59 µM]	.	.	.	.	.
